From PubChem
A selection: hits, their analogues and other compounds. The true share with any hit is near 19%.
IL-1B inflam inh = inflammasome signaling inhibition, IL-1 beta readout | 4.7% of 360,000 active | THP-1 LPS/ATP IL-1B secretion, AlphaLISA, 16 h; active compounds read low | activity change, % at 57.5 µM; in the data active = activity change below about -50%; inconclusive = mostly about -30% to -49%; note: % is set by controls: 0 for no effect and ±100 for the full control effect
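THP-1 cells pretreated 1 hr with compounds (up to 57.5 uM final), then stimulated with LPS (250 ng/mL final) plus ATP (1.25 mM final); secreted IL-1B measured by AlphaLISA after 16 hr, decreased signal indicating inhibition.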
SW480 rerep = induces DNA re-replication in SW480 colon adenocarcinoma cells | SW480 DNA re-replication, Hoechst DNA content imaging, 48 h | Potency, µM (doses to about 46.1 µM), for inactives: at the highest dose re-replication activation, usual class: activators | 1.8% of 340,000 active; note: potency is the fitted concentration of half-maximal effect; % of control where 0% means no effect; nearly all actives have a fitted effect of over 55% in size
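Hoechst fluorescence of nuclei (405 nm excitation, 500-530 nm emission) measured by plate-scanning imager after 48 hr compound exposure at 37 C; re-replication scored as increased number of nuclei with elevated intensity.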
MCF10A rerep = inducers of DNA re-replication in MCF 10A breast cells | MCF 10A DNA re-replication, Hoechst nuclear intensity, 48 h | Potency, µM (top dose mostly 46.1 µM), without a hit: top-dose activity, positive = re-replication, usual class: activators | 2.9% of 350,000 active; note: potency is the fitted concentration of half-maximal effect; % of control where 0% means no effect; nearly all actives have a fitted effect of over 50% in size
TDP1 cell CPT = growth inhibition of DT40 Tdp1-/-;hTDP1 cells with camptothecin (screen for TDP1 inhibitors); chicken DT40 Tdp1-/-;hTDP1 cells + 20 nM CPT, ATP luminescence, 48 h; Potency, µM (series often up to 46.2 µM), for the others: at the top dose activity change, negative = growth inhibition, actives largely listed as inhibitors; 12% of 420,000 active; AID 686979; note: potency is the fitted concentration of half-maximal effect; % is set by controls: 0 for no effect and ±100 for the full control effect; nearly all actives have a fitted effect of over 55% in size
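Cell growth measured by CellTiter-Glo luminescence after a minimum 48 h, 37 C compound exposure with 20 nM CPT in Tdp1-knockout DT40 cells stably expressing hTDP1, seeded 400/well; qHTS titration format.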
Chronic BCR inh = inhibitors of chronic active B-cell receptor signaling | 0.05% of 340,000 active | AID 493014 | ABC-DLBCL IkBa-CBG/CBR reporter, luminescence ratio, 4 h | Potency, µM (highest dose often 46.1 µM), for inactives: at the top dose activity change, negative = inhibition, most hits filed as inhibitors; active = well fitted inhibition curve with a large enough effect in the signal ratio, with a control signal flat, not every such curve was filed as active; inconclusive = small, poorly fitted or top-dose-only effect, or effect the other way, or a change in a side signal; the % refers to the signal ratio;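 note: potency is the fitted concentration of half-maximal effect; plate controls were basal doxycycline-induced cells for no effect and cells given 10 µM MG132 for full effect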
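TMD8 ABC-DLBCL cells carrying doxycycline-inducible green luciferase fused to IkappaBalpha plus unfused red luciferase were exposed to compounds (up to 46 uM) for 4 hrs at 37C. Activity came from the overlap-corrected green/red luminescence ratio.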
TDP1 cell noCPT = qHTS for Inhibitors of human tyrosyl-DNA phosphodiesterase 1 (TDP1): qHTS in cells in absence of CPT; DT40 Tdp1-/- hTDP1 cells, no CPT, ATP luminescence, 48 h; Potency, µM (titrated, usually from 46.2 µM), inactives show at the highest dose activity change, negative = growth inhibition, most hits filed as inhibitors; 15% of 420,000 active; note: potency is the fitted concentration of half-maximal effect; % is set by controls: 0 for no effect and ±100 for the full control effect; nearly all actives have a fitted effect of over 55% in size
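Growth kinetics read by CellTiter-Glo luminescence after ≥48 hr at 37 °C. Cells: DT40 Tdp1-/- stably carrying human TDP1, 400 per well, compound exposure in the absence of CPT (DMSO vehicle).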
* = called active by the depositor; [ ] = another dose, or the depositor's remark. Unless noted, calls come from the whole dose curve; as a rule, active = well fitted curve in the direction sought with a large enough effect; inconclusive = small, poorly fitted or top-dose-only effect, or another doubt; inactive = no such curve, though single readings can be large; an effect the other way counts as inactive or inconclusive.

O=C(CCCn1c(=O)c2cccn2c2ccccc21)Nc1cccc(Cl)c1 was read as TDP1 cell CPT inconclusive and TDP1 cell noCPT 18.4µM*.
For CCCCN(c1ccccc1)S(=O)(=O)c1cccc2cccnc12 the results were IL-1B inflam inh 33.2, SW480 rerep 1.9%, MCF10A rerep 1.6%, TDP1 cell CPT inconclusive, Chronic BCR inh 10.4% and TDP1 cell noCPT 14.6µM*.
For CC(C)NC(=O)c1ccc2c3n(nc2c1)-c1ccc(Cl)cc1CO3 the results were IL-1B inflam inh -6.0, SW480 rerep 6.3%, MCF10A rerep inconclusive, TDP1 cell CPT inconclusive, Chronic BCR inh 4.5% and TDP1 cell noCPT inconclusive.
`COc1ccc(-c2ccc(CCC(=O)O)n2CC(=O)Nc2ccccc2C)cc1` gave IL-1B inflam inh -13.8, SW480 rerep inconclusive, MCF10A rerep -25.2%, TDP1 cell CPT -11.4%, Chronic BCR inh 4.2% and TDP1 cell noCPT -5.6%.
Screening CN(CC(=O)Nc1ccccc1C(=O)NC1CC1)Cc1cccs1 returned IL-1B inflam inh -10.0, SW480 rerep inconclusive, MCF10A rerep -3.6%, TDP1 cell CPT 0.9%, Chronic BCR inh -4.5% and TDP1 cell noCPT 7.0%.
For C=CCNC(=S)N/N=C(\C)c1cccc(NC(C)=O)c1 the results were IL-1B inflam inh -12.3, SW480 rerep -60.5%, MCF10A rerep -1.1%, TDP1 cell CPT 8.7%, Chronic BCR inh inconclusive and TDP1 cell noCPT -4.4%.
`COc1cc(C2C(C(=O)c3cc4ccccc4o3)=C(O)C(=O)N2c2cc(C)on2)cc(OC)c1OC` (centres undefined) gave IL-1B inflam inh 7.6, SW480 rerep -4.0%, MCF10A rerep inconclusive, TDP1 cell CPT -11.7%, Chronic BCR inh 9.2% and TDP1 cell noCPT -11.1%.
CCOc1ccc(CNC(=O)C2CCN(C(=O)N3CC(C)Oc4ccccc43)CC2)cc1 (centres undefined) was read as IL-1B inflam inh -16.3, SW480 rerep -1.4%, MCF10A rerep -5.9%, TDP1 cell CPT inconclusive, Chronic BCR inh 2.9% and TDP1 cell noCPT inconclusive.
`Cc1noc(NS(=O)(=O)c2ccc(NC(=O)CSc3nc4c(cc3C#N)CCCCC4)cc2)c1C` gave IL-1B inflam inh 1.3, SW480 rerep 18.3%, MCF10A rerep 20.6µM*, TDP1 cell CPT 2.2%, Chronic BCR inh inconclusive and TDP1 cell noCPT 6.6%.
Screening CC(C)c1csc(CN2CCC(n3nccc3NC(=O)Cc3ccccc3)CC2)n1 returned IL-1B inflam inh inactive, SW480 rerep -6.5%, MCF10A rerep 1.1%, TDP1 cell CPT inconclusive, Chronic BCR inh 1.4% and TDP1 cell noCPT 25.9µM*.
For COc1cc(OC)c(OC)cc1CN(C)CC1CCCN(CCc2ccccc2F)C1 (centres undefined) the results were IL-1B inflam inh inconclusive, SW480 rerep 0.2%, MCF10A rerep 4.4%, TDP1 cell CPT 14.6µM*, Chronic BCR inh -1.9% and TDP1 cell noCPT inconclusive.
`COC(=O)c1ccc(NC(=O)c2cc(-c3ccncc3)nc3ccccc23)cc1` gave IL-1B inflam inh 42.2, SW480 rerep 6.2%, MCF10A rerep 20.6%, TDP1 cell CPT inconclusive, Chronic BCR inh -14.8% and TDP1 cell noCPT inconclusive.
Screening COCCn1c(CN2CCN(C(=O)c3ccco3)CC2)nc2c1c(=O)n(C)c(=O)n2C returned IL-1B inflam inh -2.5, SW480 rerep 6.9%, MCF10A rerep -2.6%, TDP1 cell CPT -14.5%, Chronic BCR inh 5.7% and TDP1 cell noCPT 16.4%.
Screening CN(C)C(=O)[C@@H]1C[C@@H](Sc2nc3ccccc3[nH]2)CN1Cc1ccnc2ccccc12 returned TDP1 cell CPT 16.4µM* and TDP1 cell noCPT 14.6µM*.
Screening O=C(COC(=O)c1cc(Cl)ccc1O)NNC(=O)c1ccccc1F returned IL-1B inflam inh 15.2, SW480 rerep 0.3%, MCF10A rerep -2.0%, TDP1 cell CPT -9.5%, Chronic BCR inh 0.0% and TDP1 cell noCPT -20.2%.
Screening CCOC(=O)c1nnn(-c2nc(N3CCCC3)nc(N3CCCC3)n2)c1-c1ccccc1 returned IL-1B inflam inh 16.8, SW480 rerep 16.5%, MCF10A rerep 6.4%, TDP1 cell CPT 18.4µM*, Chronic BCR inh 8.2% and TDP1 cell noCPT inconclusive.
`CCCCn1c(N)c(N(CCC(C)C)C(=O)c2ccc(N3CCCC3=O)cc2)c(=O)[nH]c1=O` gave IL-1B inflam inh -6.8, SW480 rerep -1.6%, MCF10A rerep 0.9%, TDP1 cell CPT -5.1%, Chronic BCR inh 9.3% and TDP1 cell noCPT -8.8%.
For Oc1cccc(-c2sc3ccccc3c2-c2ccc(OCCN3CCCCC3)cc2)c1 the results were IL-1B inflam inh 0.0, TDP1 cell CPT 18.4µM* and TDP1 cell noCPT 11.6µM*.
Screening FC(F)(F)c1nc(N2CCCC2)ncc1-c1nnnn1-c1ccc(Cl)cc1 returned IL-1B inflam inh -16.8, SW480 rerep 7.6%, MCF10A rerep inconclusive, TDP1 cell CPT 20.6µM*, Chronic BCR inh inconclusive and TDP1 cell noCPT 18.4µM*.
`COC(=O)c1cc(C(=O)OCC(=O)NC(=O)c2ccccc2)cc([N+](=O)[O-])c1` gave IL-1B inflam inh 25.3, SW480 rerep -97.8%, MCF10A rerep -1.2%, TDP1 cell CPT 6.0%, Chronic BCR inh 0.5% and TDP1 cell noCPT -18.7%.
COc1cccc(-c2nc(CCl)cs2)c1OC was read as IL-1B inflam inh 1.2, SW480 rerep inconclusive, MCF10A rerep inconclusive, TDP1 cell CPT 2.31µM*, Chronic BCR inh inconclusive and TDP1 cell noCPT 6.51µM*.
For COCCn1nc2cc(C(=O)NCC34CC5CC(CC(C5)C3)C4)ccc2c1OC the results were IL-1B inflam inh 14.9, SW480 rerep 0.1%, MCF10A rerep -4.8%, TDP1 cell CPT -24.7%, Chronic BCR inh -1.7% and TDP1 cell noCPT inconclusive.
For COc1ccccc1CNC(=O)C(CC(C)C)N1Cc2ccccc2C1=O (centres undefined) the results were TDP1 cell CPT 9.2µM* and TDP1 cell noCPT 20.6µM*.
For COc1ccc(C(=O)C2CCCN(C(=O)c3cccc(N(C)C)c3)C2)cc1OC (centres undefined) the results were IL-1B inflam inh -8.5, SW480 rerep 11.7%, MCF10A rerep -1.2%, TDP1 cell CPT -38.0%, Chronic BCR inh 3.7% and TDP1 cell noCPT inconclusive.
CCOC(=O)C1CCCN(c2cc(C)nc3cc(-c4ccc(F)cc4)nn23)C1 (centres undefined) was read as IL-1B inflam inh 13.6, SW480 rerep -4.1%, MCF10A rerep 2.8%, TDP1 cell CPT 23.1µM*, Chronic BCR inh -12.5% and TDP1 cell noCPT 23.1µM*.
`C=CC[C@@H](CC(=O)NCCO)C(=O)N[C@@H](COC(=O)[C@@H](CC=C)Cc1ccc(F)cc1)Cc1ccccc1` gave IL-1B inflam inh -5.8, SW480 rerep -8.8%, MCF10A rerep 6.8%, TDP1 cell CPT 18.4µM*, Chronic BCR inh -4.0% and TDP1 cell noCPT inconclusive.
